Assay outcomes as filed in PubChem.
DPM-DC inhibit = S. pneumoniae DPM-DC inhibitors, primary screen, biochemical, PK/LDH-coupled NADH fluorescence; diphosphomevalonate decarboxylase (Streptococcus pneumoniae D39); purified DPM-DC; calls only at 10 µM; 65,000 compounds, 0.49% hits;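 active = the 320 compounds with the highest percent inhibition in the single-dose primary screen, excluding strongly autofluorescent ones, cut at about 32% in these data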;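 note: kinetic rate of NADH fluorescence loss reporting ADP formed by the decarboxylase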
NADH coupling = inhibitors of PK/LDH coupling enzymes, profiling panel, artefact control, biochemical, MLSMR library | coupled PK/LDH NADH assays, four targets | IC50, µM (highest dose often 10 µM), for inactives: top-dose inhibition | 65,000 compounds, 0.02% hits | AID 774, 2007;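 active = single-dose screening hits from any of four coupled enzyme assays that gave an IC50 when retested across doses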;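 note: the DPM-DC format reads NADH fluorescence rather than 340 nm absorbance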
Fluor 339 460 = intrinsic fluorescence of library compounds, ex339/em460 – biochemical, MLSMR library, data from DPM-DC assay, artefact control, profiling panel | fluorescence fold increase at 10 µM | compound autofluorescence, ex339/em460 nm, NADH buffer; active compounds read high; 1 = no-compound wells, NADH background | 65,000 compounds, 5.5% hits;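 active = at 10 µM, mean starting fluorescence two-fold or more over control wells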;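 note: signal is the first read of a kinetic run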
PMK inhibit = S. pneumoniae PMK inhibitors, primary screen, biochemical, mevalonate pathway, pilot trial included; AID 539, 2006; purified PMK, PK/LDH-coupled NADH absorbance 340 nm; 65,000 compounds, 0.49% hits; phosphomevalonate kinase (Streptococcus pneumoniae D39); inhibition, % at 10 µM;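 active = top-ranked compounds by inhibition in the single 10 µM screen, taking a fixed number of the strongest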;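 note: 0% = full reaction with DMSO carrier and 100% = background rate without enzyme reaction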
A340 absorber = compound light absorbance at 340 nm, profiling panel, artefact control, biochemical, MLSMR library, data from PS, PMK, MK assays; compound absorbance at 340 nm, fold over control; 65,000 tested, under 10 active; fold change at 10 µM;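 active = at 10 µM dose, initial 340 nm absorbance at least 2 fold that of control wells; inactive = change under 2 fold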;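 note: initial absorbance extrapolated from kinetic A340 decline of NADH oxidation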
Spn MK inh = S. pneumoniae MK inhibitors, primary screen, biochemical, PK/LDH-coupled NADH absorbance. inhibition, % at 10 µM. purified MK, PK/LDH-coupled NADH absorbance 340 nm. 65,000 compounds, 0.48% hits;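 active = ranked among the strongest by inhibition in the single 10 µM screen, a fixed top-ranked set picked for dose follow-up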
An asterisk follows results filed as active; i = inactive; x = no result shown; + = active, no number. Sampled rows, rich in hits. Any-hit rate of the full collection: about 6.8%.

SMILES	DPM-DC inhibit	NADH coupling	Fluor 339 460	PMK inhibit	A340 absorber	Spn MK inh
COC(=O)c1cc(NCc2c(F)cccc2Cl)ccc1N1CCOCC1	+	16%	2.6*	10	1	4
CCCCC(=O)Nc1ccc(C(=O)NCC(=O)OC)cc1	i	7%	1.1	6	1	12
Cc1cc(C)n(C(=O)CNC(=O)COc2ccccc2)n1	i	7%	1.1	8	1	12
Cc1cc(N2CCN(C)CC2)nc2ccc(NC(=O)c3ccc4c(c3)OCO4)cc12	i	4%	1.1	0	1.1	9
CC1CCN(C2CC(=O)N(c3ccc(Br)cc3Br)C2=O)CC1 (configuration not stated)	i	2%	1.1	1	1	4
O=C(CC1Sc2ncnn2C1=O)Nc1ccc(Br)cc1 (configuration not stated)	i	5%	1.1	0	1.1	13
O=C(NC1CCCCC1)N(Cc1cc2cc3c(cc2[nH]c1=O)OCCO3)CC1CCCO1 (configuration not stated)	x	10%	4.5*	11	1.1	9
CC1(C)Cc2c(C#N)c(N3CCN(C(=O)c4ccco4)CC3)nc(Cc3ccccc3)c2CO1	x	11%	2.2*	7	1	15
CC(C)CCn1c(Br)nc2c1c(=O)n(CC(N)=O)c(=O)n2C	i	1%	1.1	0	1.1	4
CCOC(=O)c1nn(-c2ccc(OC)cc2)c(=O)c2c(NC(=O)c3ccco3)scc12	i	8%	1.3	16	1.1	8
CN(C)CCNc1oc(-c2ccccc2F)nc1C#N	x	4%	2.5*	13	1	4
Clc1ccc(-c2nn3c(Cn4cnc5ccccc54)nnc3s2)c(Cl)c1	i	4%	1.1	9	1	3
CCOc1ccc(-c2nc(C#N)c(N3CCN(C)CC3)o2)cc1	x	2%	2.9*	1	1	6
COc1ccc(NS(=O)(=O)c2coc(C(N)=O)c2)cc1Cl	i	5%	1	9	0.99	7
COC(=O)[C@H](C)NC(=O)Nc1cc(OC)ccc1OC	i	4%	1.4	10	0.99	10
CCCc1cc(C(=O)Nc2sc3c(c2C(=O)OCC)CCCC3)no1	x	5%	2.1*	4	1.1	5
Clc1ccccc1-c1nnc2sc(-c3ccc4c(c3)OCO4)nn12	i	17%	2.6*	11	1	20
CCc1[nH]nc2c1C(c1ccc(Br)s1)C(C#N)=C(N)O2 (configuration not stated)	i	7%	1	16	1	2
O=C(CN1C2=NCCN2c2ccccc21)C12CC3CC(CC(C3)C1)C2	i	4%	1.1	5	1	7
N#Cc1c(-c2ccccc2)cc(C2CC2)nc1N	x	2%	3.6*	3	1.1	1
Cc1cc(C)c2c(n1)nn1c(NCCCn3ccnc3)cc(C)nc21	x	10%	3.9*	9	0.98	10
CC1(C)CC(=O)c2c(nc3ccccc3c2N)C1	i	4%	2.8*	0	1.1	0
CCc1cc(=O)oc2cc(OC(C)C(=O)O)c(Cl)cc12 (configuration not stated)	i	14%	2.9*	13	1.1	8
O=c1oc(-c2cccs2)nc2c1cnn2-c1ccccc1	x	4%	2.2*	4	1.1	4
CCOC(=O)c1cn(CC)c2cc(N3CCSCC3)c(F)cc2c1=O	i	17%	2.9*	12	1.1	9
CCc1cc(=O)oc2c(C)c(O)c(CN(C)C)cc12	x	6%	3.9*	0	1.1	11
